Records with an inconclusive call do not appear. Values without a mark were called inactive. The source made the active and inactive calls. Calls come from the whole dose curve; as a rule, active = well fitted inhibition curve with a large enough effect; inconclusive = small, poorly fitted or top-dose-only effect; inactive = flat fitted curve, though single readings scatter.
Experiment: qHTS to identify inhibitors of the type 1 interferon - major histocompatibility complex class I in skeletal muscle: primary screen against the NCATS LOPAC collection (AID 1347405);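 note: lytic HiBiT luminescence reporting HLA-B protein level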
Conditions: iHSKM muscle cells, IFN-b-induced MHC-I HiBiT luminescence, 24 h; series mostly up to 45.9 µM; activity change, negative = inhibition: at the top concentration
Source text: Assay Submitter (PI): Travis B. Kinder Ph.D. & James Inglese Ph.D.
Assay Development and Screening Technology Laboratory (ADST)
National Center for Advancing Translational Sciences (NCATS), Rockville, MD
National Institute of Health (NIH), Bethesda, Maryland
Idiopathic inflammatory myopathies, collectively referred to as myositis, are a group of rare autoimmune diseases characterized by skeletal muscle inflammation, weakness, and usually accompanied by systemic pathologies of the skin, lungs, or vasculature. Current immunosuppressive therapies and glucocorticoids are often not curative and are accompanied by harsh side effects, especially in children with juvenile myositis. We initiated a drug repurposing and development program to identify more targeted, less toxic therapeutics to treat myositis. Although its cause is not known, muscle from a subset of patients have an abundance of the inflammatory type 1 interferon (IFN) and a down-stream product major histocompatibility complex class I (MHC class I), which are both thought to contribute to damage and weakness. We conducted quantitative high throughput screening on 6,576 compounds (4,679 unique) through a series of cell-based assays to identify those that inhibit the IFN-stimulated expression of MHC class I in muscle precursor cells (myoblasts). The compound identification and evaluation strategy utilized a primary screen with reporter-tagged MHC class I in genome-engineered myoblasts, ATP content counter screen for viability, HLA-ABC immunofluorescence secondary screen, and HLA-B RT-qPCR tertiary screen.
The primary screen utilized CRISPR/Cas9 genome-engineering of immortalized human myoblasts, C25cl48, where a pro-luminescent reporter HiBit was fused to the C-terminus of endogenous MHC class I allele HLA-B*08:01 (HLA-B HiBit myoblasts). HiBit is an 11 amino acid fragment of NanoLuc luminescent reporter (Promega Corporation), and when complexed to the larger LgBit fragment, the reconstituted enzyme produces light in the presence of furimazine substrate (Schwinn et al., 2018). Briefly, HLA-B HiBit myoblasts were plated into 1536-well plates, treated with 4.0 ng/ml human IFN-beta and 1,280 compounds from the Library of Pharmacologically Active Compounds 1280 library (LOPAC1280, Sigma Aldrich) in a 7-point, 1:4.3 titration with a high final concentration of 46 uM. After 24 hrs of treatment, cells were assayed by Nano-Glo HiBiT Lytic Detection System (Promega) and luminescence measured by a ViewLux 1430 Ultra HTS (Perkin Elmer).
Schwinn MK, Machleidt T, Zimmerman K, Eggers CT, Dixon AS, Hurst R, Hall MP, Encell LP, Binkowski BF, Wood K V. 2018. CRISPR-Mediated Tagging of Endogenous Proteins with a Luminescent Peptide. ACS Chem Biol 13:467-474. doi:10.1021/acschembio.7b00549
PROTOCOL TABLE (as described by Inglese et al., 2007)
SEQUENCE No. (e.g., 1, 2, 3, etc.); […] (e.g., Cells, Incubation, Reagent, etc.); VALUE; DESCRIPTION
1a; Cells; 5 uL; Use a Multidrop Combi (Thermo Scientific) to seed 350 cells/well into nine Greiner 1536 well white/solid bottom, high base, TC plates in 5 ul/well of iHSKM growth medium (GM) without dexamethasone into columns 1+2. Add metal lids with gas-exchange holes
1b; Cells; 5 uL; Use a Multidrop Combi (Thermo Scientific) to seed 350 cells/well into nine Greiner 1536 well white/solid bottom, high base, TC plates in 5 ul/well of iHSKM GM without dexamethasone + 4 ng/ml IFN-b into columns 3 - 48. Add metal lids with gas-exchange holes
2; Incubate; 1 hr; Incubate at 37 C, 5% CO2, 95% RH
3; Compounds; 23 nl; Use Pin Tool (Wako) to transfer DMSO control, ruxolitinib IFN-b inhibitor control [High Concentration = 80 uM final, 16-pt, 1:2 in duplicate], and library compounds in DMSO
4; Incubate; 24 hrs; Incubate at 37 C, 5% CO2, 95% RH
5; Dispense; 2.5 ul; Use BioRAPTR FRD (Beckman Coulter) to add HiBit lytic reagent
6; Incubate; 10 min; Incubate in the dark at ambient temperature for lysis
[…]
% is set by controls: 0 for no effect and ±100 for the full control effect; potency is the fitted concentration of half-maximal effect.

SMILES	activity change, negative = inhibition [%]	Potency
CC(=O)O[C@]1(C(C)=O)CC[C@H]2[C@@H]3C=C(Cl)C4=CC(=O)[C@@H]5C[C@@H]5[C@]4(C)[C@H]3CC[C@@]21C	-8.71	
Cc1cccc(C)c1OCC(C)N (stereo not drawn)	5.64	
CCn1cc(C(=O)O)c(=O)c2ccc(C)nc21	11.7	
C[N+](C)(C)CCCCCC[N+](C)(C)C		inactive
O=C(O)CCc1nc(-c2ccccc2)c(-c2ccccc2)o1	8.2	
CCN(CC)C(=O)c1ccc(O)c(OC)c1	-1.9	
CC(=O)N[C@@H](CS)C(=O)O	-25.8	
CCN1CCC[C@H]1CNC(=O)c1cc(S(N)(=O)=O)ccc1OC	-4.07	
COC(=O)[C@@H]1[C@H]2C[C@H]3c4[nH]c5ccccc5c4CCN3C[C@@H]2CC[C@@H]1O	-22.4	
CC(=O)c1ccc(S(=O)(=O)NC(=O)NC2CCCCC2)cc1	-15.6	
O=C1NC(=O)C(c2ccccc2)(c2ccccc2)N1	-14	
CCN(CC)CCOC(=O)c1ccc(N)cc1	-15	
CN(C)CCC(c1ccccc1)c1ccccn1 (stereo not drawn)	-8.51	
COc1ccc(Cc2nccc3cc(OC)c(OC)cc23)cc1OC	-27.5	
O=C(NCCN1CCOCC1)c1ccc(Cl)cc1	4.89	
CCCCC1C(=O)N(c2ccccc2)N(c2ccccc2)C1=O		15.8 µM (active)
CC(C)NCC(O)COc1cccc2[nH]ccc12 (stereo not drawn)	1.29	
O=C1NCC2(CCN(CCc3ccccc3)CC2)O1	-3.34	
COc1cccc(-c2cc(=O)c3ccccc3o2)c1N	-17.4	
NCCS	-4.61	
CC(=O)CCCCn1c(=O)c2c(ncn2C)n(C)c1=O	2.18	
COc1ccccc1N1CCN(CCCNc2cc(=O)n(C)c(=O)n2C)CC1	-5.85	
Clc1ccc(Cn2c(CN3CCCC3)nc3ccccc32)cc1	-2.24	

Source: PubChem BioAssay (NCATS)
